An excerpt weighted towards active compounds, which were near 7.9% of everything screened.
HT1080-NT tox: kills 2HG-producing HT-1080-NT fibrosarcoma cells; HT-1080-NT fibrosarcoma viability, CellTiter-Glo ATP luminescence, 48 h; Potency, µM (series often up to 46.1 µM), usual class: cytotoxic; 360,000 tested, 1.6% active;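 also: NT is the 2HG producing partner of a matched IDH1 knockdown line; nearly all actives have a fitted effect of over 55% in size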
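Fibrosarcoma NT cells, 750 per well in 5% FBS RPMI, were exposed to compound for 48 hours. Viability: CellTiter-Glo luminescence.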
KB-3-1 tox: kills parental KB-3-1 adenocarcinoma cells | KB-3-1 viability, CellTiter-Glo ATP luminescence, 72 h | Potency, µM (top dose mostly 46.1 µM), most hits filed as cytotoxic | 400,000 tested, 1.4% active; also: nearly all actives have a fitted effect of over 60% in size
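Cells are dispensed, compounds pinned in, plates held at 37 °C for 72 h, then CellTiter-Glo is added and luminescence read after 10 minutes. Cell line: parental KB-3-1 in phenol-red-free DMEM, 10% FBS.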
KB-V1 MDR tox: KB-V1 MDR subline cytotoxicity. Potency, µM (doses to about 46.1 µM), most hits filed as cytotoxic. 400,000 tested, 3.4% active. KB-V1 MDR cells viability, CellTiter-Glo, 72 h; also: nearly all actives have a fitted effect of over 60% in size
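Cytotoxicity toward P-gp-expressing KB-V1 cells was determined as loss of CellTiter-Glo luminescence after 72 h at 37 degrees C. Compounds were tested in quantitative HTS format across a concentration range, with curves fitted to normalized data.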
HT1080 IDH1KD tx: toxicity to HT-1080 IDH1 knockdown cells (counter line). 360,000 tested, 2% active. HT-1080 IDH1 knockdown viability, ATP luminescence, 48 h. AID 686971. Potency, µM (doses to about 46.1 µM), actives largely listed as cytotoxic
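HT-1080-IDH1KD cells (IDH1 knocked down), 750/well in RPMI with 5% FBS, treated with compound 48 h at 37 degrees C. Viability by CellTiter-Glo luminescence, normalised to DMSO and no-cell wells; concentration-response curves classed.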
SW480 rereplic: inducers of DNA re-replication in SW480 colon cancer cells | SW480 DNA re-replication, Hoechst DNA content imaging, 48 h | Potency, µM (titrated, usually from 46.1 µM), most hits filed as activators | 340,000 tested, 1.8% active | AID 624297; also: nearly all actives have a fitted effect of over 55% in size
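Per well, 250 cells were exposed to pinned compound for 48 hr. Nuclear DNA was visualised with Hoechst (40 min, 37 C) and total object intensity recorded by fluorescence scanning.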
MCF10A rerep: inducers of DNA re-replication in MCF 10A breast cells | MCF 10A DNA re-replication, Hoechst nuclear intensity, 48 h | Potency, µM (series often up to 46.1 µM), hits mostly activators | 350,000 tested, 2.9% active; also: nearly all actives have a fitted effect of over 50% in size
Numbers stand for hits; - = inactive; ? = inconclusive; . = no result shown; ! = not active in a repeat. Calls follow the shape of the dose curve; as a rule, active = well fitted curve in the direction sought with a large enough effect; inconclusive = small, poorly fitted or top-dose-only effect, or another doubt; inactive = no such curve, though single readings can be large; an effect the other way counts as inactive or inconclusive.

SMILES | HT1080-NT tox | KB-3-1 tox | KB-V1 MDR tox | HT1080 IDH1KD tx | SW480 rereplic | MCF10A rerep
COc1ccc(NC(=O)[C@H](COCc2ccccc2)NC(=O)OC(C)(C)C)cc1 | - | - | 5.2µM | - | - | -
COc1ccc(-c2noc(-c3cccs3)n2)cc1OC | - | ? | ? | - | - | -
CC(C)(O)C#Cc1ccc(CNC[C@H]2O[C@@H](n3cnc4c(N)ncnc43)[C@H](O)[C@@H]2O)s1 | - | - | - | - | - | -
Cc1cc(OCC(=O)Nc2sc3c(c2C#N)CC(C)(C)NC3(C)C)c(C(C)C)cc1Cl | - | - | - | - | - | 18µM
CN1CCN(CCCOc2ccc(-c3ccccc3)cc2)CC1 | 23µM | - | - | 16µM | - | ?
Cc1cc(C(=O)NNc2ccc(F)cc2F)no1 | 3.66µM | - | - | 5.17µM | - | ?
CCOC(=O)c1c(NC(=O)c2ccc(F)cc2)sc2c1CCC(CC)C2 (configuration not stated) | . | ? | - | . | . | .
O=C(Nc1ccccc1)C1C2CCC3C(CCC21)C3(Cl)Cl (configuration not stated) | - | - | - | - | - | -
COc1ccc2cc(-c3csc(-c4cccnc4)n3)ccc2c1 | - | - | - | - | - | 15µM
Cn1cc(/C=N\NC(=O)C2COc3ccccc3O2)c2ccccc21 (configuration not stated) | . | . | . | . | - | 5.8µM
Cc1ccc(C(C)C)c(OCC(=O)Nc2ccc3c(c2)nc(CN2CCCC2)n3C)c1 | 16.4µM | ? | - | 23.1µM | - | ?
CC(C)(C)N(NC(=O)Nc1ccc(F)cc1)C(=O)c1ccccc1 | - | - | - | - | - | -
CN1CCN(c2ccc([N+](=O)[O-])cc2C(=O)N2CCCCC2)CC1 | - | - | - | - | - | -
CCCCN1C=C(C(=O)OC)C(c2ccccc2C(F)(F)F)C(C(=O)OC)=C1 | - | - | - | - | 9.2µM | 2.9µM
COc1ccc(OC)c(CN2CCN(C(=O)[C@@H](NC(=O)c3cccc(C)c3)C(C)C)CC2)c1 | - | - | 9.2µM | - | - | ?
Cc1cccc(/C=C/c2onc(C)c2S(=O)(=O)N2CCC(C(=O)N3CCC(C)CC3)CC2)c1 | - | 16µM! | ? | - | - | ?
CC(C)c1ccc(O)c(C(=O)c2cnn(-c3ccccc3)c2)c1 | - | - | - | - | - | -
Cc1cc(C)cc(NC(=O)Cn2cc(C(=O)c3cccs3)c3ccccc32)c1 | . | - | ? | . | . | .
O=C(Nc1nc(-c2ccccn2)cs1)c1ccco1 | ? | - | - | - | 4.11µM | ?
Cc1ccc(-n2cnnn2)cc1S(N)(=O)=O | . | - | ? | . | . | .
Cc1nc2ccc(NC(=O)Cc3ccc4c(c3)OCCO4)cc2s1 | - | - | 15µM | - | - | -
Cc1cccc(NS(=O)(=O)c2cccs2)c1 | - | - | - | - | - | -
Cc1cc(N2CCOCC2)nc2ccc(NC(=S)NC(C)C)cc12 | - | - | - | - | - | 23µM
COc1ccc2cc(C(=O)C3CCCN(C(=O)c4cncs4)C3)ccc2c1 (configuration not stated) | - | . | . | - | - | -
COC(=O)c1ccc(NC(=O)CSc2nnc(-c3cccnc3)o2)cc1 | - | - | - | - | - | -
SMILES | HT1080-NT tox | KB-3-1 tox | KB-V1 MDR tox | HT1080 IDH1KD tx | SW480 rereplic | MCF10A rerep
COc1cc(Cl)c(C)cc1NC(=O)CCc1nc2cccnc2n1-c1ccccc1 | . | - | - | . | . | .
Cc1ccc(-c2cc(C(=O)N/N=C/c3c[nH]c4ccccc34)n[nH]2)o1 | - | - | - | - | 3.7µM | -
CCCCn1c(=O)nc2n(-c3ccc(Cl)cc3)c3ccccc3cc-2c1=O | - | - | 8.2µM | - | - | -
COc1cccc(C(NC(C)=O)c2nc(-c3cccnc3)cs2)c1 (configuration not stated) | - | - | - | - | . | .
CC(C)Sc1nc2ccccc2n2cnnc12 | - | - | - | - | - | -
CNc1nc2c(-c3ccc(Cl)cc3)nnn2c2ccccc12 | - | - | - | - | - | ?
Nc1ccc(Cn2ccc3c4c(N)nc(N)nc4ccc32)cc1 | 0.52µM | ? | ? | 0.033µM | ? | -
O=C(Nc1ccccc1)NN(C(=O)CCl)c1ccccc1 | 7.31µM | 23.1µM | ? | 4.61µM | 5.8µM | 8.2µM
CN1CCc2c(sc3nc(SCC(N)=O)n(-c4ccc(Cl)cc4)c(=O)c23)C1 | - | - | - | - | ? | 16µM
Cc1ccnc(NC(=S)N2CCN(c3ccc(C#N)cc3)CC2)c1 | . | - | - | . | . | .
N=c1c2c(-c3ccccc3)c(-c3ccccc3)n(Cc3ccccc3)c2ncn1CCCn1ccnc1 | 23µM | ? | ? | 23µM | ? | -
Cc1ccc(C(C(=O)NC2CCCCC2)N(C(=O)Cc2c[nH]c3ccccc23)c2ccccc2)o1 (configuration not stated) | ? | 18µM | 4.1µM | - | - | ?
CCC(=O)O[C@]1(C(=O)CCl)[C@@H](C)C[C@H]2[C@@H]3CCC4=CC(=O)C=C[C@]4(C)[C@@]3(F)[C@@H](O)C[C@@]21C | - | - | ? | - | - | ?
CCOc1ccc(CN2CCN(S(=O)(=O)c3ccc(Cl)cc3)CC2)cc1 | . | - | - | . | . | .
Cc1ccccc1N(C)C1=N[S+](=O)([O-])c2ccccc21 | . | - | - | . | . | .
CCOc1ccc(C(c2c(NC(=O)c3ccccc3)sc(C)c2C)N2CCN(CCO)CC2)cc1 (configuration not stated) | ? | ? | ? | ? | 3.66µM | ?
Cc1ccc(N/C(N)=N/c2nc(C)cc(N3CCCCC3)n2)c(C)c1 | 15µM | 16µM | 10µM | ? | ? | 18µM
O=C(NCC[C@H]1CC[C@@H](NC(=O)C2CCOCC2)[C@@H](CO)O1)Nc1ccc(Cl)cc1 | - | - | - | - | . | .
Clc1ccc(-n2nnnc2-c2cnc3ccccc3c2-c2ccccc2)cc1 | ? | - | 16µM | ? | - | -
O=C(NC1CCS(=O)(=O)C1)c1cccs1 (configuration not stated) | - | - | ? | - | - | -
Cc1ccc(-n2c(C)cc(C(=O)COC(=O)c3c(C)noc3C)c2C)cc1 | - | 18µM | 6.5µM | - | - | -
Nc1ccc(C#Cc2c(-c3ccsc3)oc3ccc(N4CCOCC4)cc23)cc1 | - | - | - | ? | - | 13µM
COC(=O)C(Cc1ccccc1)NC(=O)CNC(=O)c1ccccc1OC (configuration not stated) | - | - | - | - | - | -
